One sequence from paper PMC7862700, “An all-to-all approach to the identification of sequence-specific readers for epigenetic DNA modifications on cytosine” can be followed below.

Experiment in all cases: DAPPL (digital affinity profiling via proximity ligation, sequencing); 10 mM Tris-HCl pH 7.5, 50 mM NaCl, 1 mM DTT, 4% glycerol, room temperature, 30 min; GST-TFs on glutathione beads, 16-mer random dsDNA library, 0.1% formaldehyde crosslink after washing; high values mean tight binding
In one experiment the target is T1, FEV (Homo sapiens, UniProt Q99581 1-238).
T1 sequence: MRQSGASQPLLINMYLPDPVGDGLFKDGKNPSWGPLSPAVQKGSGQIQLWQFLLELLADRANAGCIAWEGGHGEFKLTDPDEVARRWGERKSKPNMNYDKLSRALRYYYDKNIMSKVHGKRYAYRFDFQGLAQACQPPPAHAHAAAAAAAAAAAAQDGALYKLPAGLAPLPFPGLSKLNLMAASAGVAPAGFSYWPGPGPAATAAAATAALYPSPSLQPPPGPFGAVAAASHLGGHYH
The following applies: protein: recombinant; tags: N-terminal GST; dsDNA, one strand shown. A digest of the protocol:
(§1)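 Pools were built from human transcription factors expressed in yeast as GST fusions, captured on glutathione beads and DNA-barcoded, along with a tag-only sample. Incubation with 200 nmole of a 16-mer random double-stranded DNA library lasted 30 min at room temperature in Tris/NaCl/DTT/glycerol buffer, and was followed by washing, 0.1% formaldehyde crosslinking, proximity ligation, PCR amplification and Illumina NextSeq500 sequencing. Binding signal is the quotient of each hexamer's read frequency for a factor and its frequency for the tag-only sample.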

The next experiment deals with ETV5 (Homo sapiens, UniProt P41161 1-510). The note with it: protein: recombinant; tags: N-terminal GST; dsDNA, one strand shown. A digest of the protocol:
as §1

The target in the next experiment is HSF1 (Homo sapiens, UniProt Q00613 1-529). The following applies: protein: recombinant; tags: N-terminal GST; chain copies: 3; dsDNA, one strand shown. A digest of the protocol:
as §1

Another experiment deals with T2, SPIC (Homo sapiens, UniProt Q8N5J4 1-248).
T2 sequence: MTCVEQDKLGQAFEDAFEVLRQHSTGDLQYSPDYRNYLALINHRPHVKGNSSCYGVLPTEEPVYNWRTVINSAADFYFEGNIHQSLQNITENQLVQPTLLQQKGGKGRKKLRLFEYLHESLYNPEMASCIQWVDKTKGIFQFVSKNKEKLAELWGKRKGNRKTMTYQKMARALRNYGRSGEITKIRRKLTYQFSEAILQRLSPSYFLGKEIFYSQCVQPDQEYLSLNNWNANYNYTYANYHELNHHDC
The following applies: protein: recombinant; tags: N-terminal GST; dsDNA, one strand shown. A digest of the protocol: as §1

A further experiment concerns the target ELF4 (Homo sapiens, UniProt Q99607 1-663). The following applies: protein: recombinant; tags: N-terminal GST; dsDNA, one strand shown. A digest of the protocol: as §1
The next experiment concerns the target T3, ELK4 (Homo sapiens, UniProt P28324-2 1-405).
T3 sequence: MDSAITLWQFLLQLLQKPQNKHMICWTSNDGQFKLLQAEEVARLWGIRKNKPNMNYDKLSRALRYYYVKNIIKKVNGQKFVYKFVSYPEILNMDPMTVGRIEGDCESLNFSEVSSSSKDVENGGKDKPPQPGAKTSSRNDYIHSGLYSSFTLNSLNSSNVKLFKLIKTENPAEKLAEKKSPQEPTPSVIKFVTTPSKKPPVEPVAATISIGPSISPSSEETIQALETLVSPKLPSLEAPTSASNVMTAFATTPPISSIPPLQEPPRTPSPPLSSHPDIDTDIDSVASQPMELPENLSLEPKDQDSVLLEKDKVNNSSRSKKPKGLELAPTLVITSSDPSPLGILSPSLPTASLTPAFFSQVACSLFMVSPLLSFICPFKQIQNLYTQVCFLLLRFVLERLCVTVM
The note with it: protein: recombinant; tags: N-terminal GST; dsDNA, one strand shown. A digest of the protocol:
as §1

For a further experiment, the target named is T4, ETV2 (Homo sapiens, UniProt O00321 1-342).
T4 sequence: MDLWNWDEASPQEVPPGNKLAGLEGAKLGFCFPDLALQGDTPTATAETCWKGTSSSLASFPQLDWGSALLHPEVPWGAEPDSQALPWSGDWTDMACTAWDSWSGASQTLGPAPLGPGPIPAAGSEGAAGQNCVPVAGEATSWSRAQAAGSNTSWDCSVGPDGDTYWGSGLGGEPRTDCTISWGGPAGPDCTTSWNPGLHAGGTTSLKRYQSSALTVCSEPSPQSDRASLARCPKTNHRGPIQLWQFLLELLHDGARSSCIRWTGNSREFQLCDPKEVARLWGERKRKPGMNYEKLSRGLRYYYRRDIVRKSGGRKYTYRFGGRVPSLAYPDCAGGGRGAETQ
The note with it: protein: recombinant; tags: N-terminal GST; dsDNA, one strand shown. A digest of the protocol:
as §1

The target in another experiment is T5, ELF3 (Homo sapiens, UniProt P78545 1-371).
T5 sequence: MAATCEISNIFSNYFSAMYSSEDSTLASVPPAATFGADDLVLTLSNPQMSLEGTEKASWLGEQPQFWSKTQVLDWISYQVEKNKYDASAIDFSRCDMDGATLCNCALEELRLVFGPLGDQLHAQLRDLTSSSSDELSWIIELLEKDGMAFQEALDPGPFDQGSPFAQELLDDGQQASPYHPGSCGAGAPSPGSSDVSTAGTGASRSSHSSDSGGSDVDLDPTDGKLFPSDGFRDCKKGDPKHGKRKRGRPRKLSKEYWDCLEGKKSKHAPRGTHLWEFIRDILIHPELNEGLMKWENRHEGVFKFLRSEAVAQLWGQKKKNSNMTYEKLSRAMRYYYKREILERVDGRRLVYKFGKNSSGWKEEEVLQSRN
The note with it: protein: recombinant; tags: N-terminal GST; dsDNA, one strand shown. A digest of the protocol: as §1

In a further experiment the target is CRX (Homo sapiens, UniProt O43186 1-299). The note with it: protein: recombinant; tags: N-terminal GST; dsDNA, one strand shown. A digest of the protocol:
as §1

The next experiment addresses ETV1 (Homo sapiens, UniProt P50549 1-477). The following applies: protein: recombinant; tags: N-terminal GST; dsDNA, one strand shown. A digest of the protocol: as §1
In a further experiment the target is T6, ERF (Homo sapiens, UniProt P50548 1-548).
T6 sequence: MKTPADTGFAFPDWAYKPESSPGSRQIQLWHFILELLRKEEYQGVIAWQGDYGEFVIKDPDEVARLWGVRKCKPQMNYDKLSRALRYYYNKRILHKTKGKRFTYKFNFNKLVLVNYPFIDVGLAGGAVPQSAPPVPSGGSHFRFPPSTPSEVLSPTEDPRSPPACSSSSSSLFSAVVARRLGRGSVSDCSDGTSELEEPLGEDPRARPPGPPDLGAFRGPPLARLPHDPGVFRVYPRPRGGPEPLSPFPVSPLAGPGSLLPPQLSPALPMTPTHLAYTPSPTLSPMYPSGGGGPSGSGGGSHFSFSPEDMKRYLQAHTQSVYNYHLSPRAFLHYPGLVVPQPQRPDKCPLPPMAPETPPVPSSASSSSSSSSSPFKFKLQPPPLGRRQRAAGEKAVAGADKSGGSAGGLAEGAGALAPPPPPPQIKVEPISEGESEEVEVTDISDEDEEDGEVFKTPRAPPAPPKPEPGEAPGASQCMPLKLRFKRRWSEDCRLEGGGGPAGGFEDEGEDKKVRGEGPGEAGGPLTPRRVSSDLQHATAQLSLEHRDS
The note with it: protein: recombinant; tags: N-terminal GST; dsDNA, one strand shown. A digest of the protocol: as §1

A further experiment concerns the target T7, ETV3L (Homo sapiens, UniProt Q6ZN32 1-361).
T7 sequence: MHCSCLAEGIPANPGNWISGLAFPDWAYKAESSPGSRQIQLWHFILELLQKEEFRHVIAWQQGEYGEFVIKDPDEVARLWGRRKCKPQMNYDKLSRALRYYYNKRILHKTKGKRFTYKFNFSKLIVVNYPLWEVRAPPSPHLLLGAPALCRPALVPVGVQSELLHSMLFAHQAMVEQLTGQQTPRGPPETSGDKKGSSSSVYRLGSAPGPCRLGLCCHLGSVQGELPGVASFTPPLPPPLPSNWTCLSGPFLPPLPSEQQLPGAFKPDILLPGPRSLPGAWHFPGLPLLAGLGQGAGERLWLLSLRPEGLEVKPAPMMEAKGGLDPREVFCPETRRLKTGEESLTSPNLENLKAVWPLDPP
The note with it: protein: recombinant; tags: N-terminal GST; dsDNA, one strand shown. A digest of the protocol: as §1

The next experiment has as its target T8, ETS2 (Homo sapiens, UniProt P15036 1-469).
T8 sequence: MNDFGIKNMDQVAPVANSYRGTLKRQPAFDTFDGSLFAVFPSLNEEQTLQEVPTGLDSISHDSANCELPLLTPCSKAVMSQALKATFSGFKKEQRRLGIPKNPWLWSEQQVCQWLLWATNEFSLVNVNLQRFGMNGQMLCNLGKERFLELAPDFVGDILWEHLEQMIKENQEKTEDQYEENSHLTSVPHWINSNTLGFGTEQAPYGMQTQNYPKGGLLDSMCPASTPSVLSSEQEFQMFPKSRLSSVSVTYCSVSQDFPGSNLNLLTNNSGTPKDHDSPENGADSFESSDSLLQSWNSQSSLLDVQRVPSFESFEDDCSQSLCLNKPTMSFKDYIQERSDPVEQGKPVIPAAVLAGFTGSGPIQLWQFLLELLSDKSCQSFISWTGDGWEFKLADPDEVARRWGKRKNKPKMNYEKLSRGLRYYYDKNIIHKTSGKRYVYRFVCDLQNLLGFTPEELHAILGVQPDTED
The following applies: protein: recombinant; tags: N-terminal GST; dsDNA, one strand shown. A digest of the protocol: as §1

Another experiment has as its target T9, SPDEF (Homo sapiens, UniProt O95238 1-335).
T9 sequence: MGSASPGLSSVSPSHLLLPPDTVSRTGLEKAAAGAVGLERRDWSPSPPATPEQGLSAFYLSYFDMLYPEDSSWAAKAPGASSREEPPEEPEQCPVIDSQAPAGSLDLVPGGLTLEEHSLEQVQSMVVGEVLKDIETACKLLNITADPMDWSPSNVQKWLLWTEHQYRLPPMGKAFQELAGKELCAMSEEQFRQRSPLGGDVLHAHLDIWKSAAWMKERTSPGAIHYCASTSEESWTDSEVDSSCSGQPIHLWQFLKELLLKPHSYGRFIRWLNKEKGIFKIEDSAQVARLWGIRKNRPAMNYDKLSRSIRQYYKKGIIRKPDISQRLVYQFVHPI
The note with it: protein: recombinant; tags: N-terminal GST; dsDNA, one strand shown. A digest of the protocol:
as §1

A further experiment concerns the target T10, ETV7 (Homo sapiens, UniProt Q9Y603 1-341).
T10 sequence: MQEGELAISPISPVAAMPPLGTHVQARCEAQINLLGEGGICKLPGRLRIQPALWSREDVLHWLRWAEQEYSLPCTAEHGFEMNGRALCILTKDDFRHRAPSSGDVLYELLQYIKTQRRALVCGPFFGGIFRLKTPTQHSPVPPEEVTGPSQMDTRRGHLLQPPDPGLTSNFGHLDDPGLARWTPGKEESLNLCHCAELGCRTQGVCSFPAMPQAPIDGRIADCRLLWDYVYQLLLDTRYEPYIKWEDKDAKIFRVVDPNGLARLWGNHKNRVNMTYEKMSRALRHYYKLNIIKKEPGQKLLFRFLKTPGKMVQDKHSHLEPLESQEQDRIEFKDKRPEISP
The following applies: protein: recombinant; tags: N-terminal GST; dsDNA, one strand shown. A digest of the protocol:
as §1

The target of a further experiment is T11, ELF5 (Homo sapiens, UniProt Q9UKW6-2 1-255).
T11 sequence: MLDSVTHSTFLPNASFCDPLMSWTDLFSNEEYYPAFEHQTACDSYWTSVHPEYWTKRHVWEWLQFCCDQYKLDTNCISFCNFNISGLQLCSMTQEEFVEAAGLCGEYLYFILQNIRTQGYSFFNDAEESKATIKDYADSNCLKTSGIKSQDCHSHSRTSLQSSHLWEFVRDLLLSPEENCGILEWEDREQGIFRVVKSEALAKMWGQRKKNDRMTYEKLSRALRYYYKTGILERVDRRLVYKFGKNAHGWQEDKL
The following applies: protein: recombinant; tags: N-terminal GST; dsDNA, one strand shown. A digest of the protocol:
as §1

The target in a further experiment is T12, ETV3 (Homo sapiens, UniProt P41162-2 1-143).
T12 sequence: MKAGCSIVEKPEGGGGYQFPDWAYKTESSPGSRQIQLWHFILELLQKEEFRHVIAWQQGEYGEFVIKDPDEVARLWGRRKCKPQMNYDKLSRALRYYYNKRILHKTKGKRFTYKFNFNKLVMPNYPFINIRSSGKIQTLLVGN
The following applies: protein: recombinant; tags: N-terminal GST; dsDNA, one strand shown. A digest of the protocol:
as §1

The target of the next experiment is ETV6 (Homo sapiens, UniProt P41212 1-452). The note with it: protein: recombinant; tags: N-terminal GST; dsDNA, one strand shown. A digest of the protocol:
as §1

CRX, sequence (O43186 whole entry): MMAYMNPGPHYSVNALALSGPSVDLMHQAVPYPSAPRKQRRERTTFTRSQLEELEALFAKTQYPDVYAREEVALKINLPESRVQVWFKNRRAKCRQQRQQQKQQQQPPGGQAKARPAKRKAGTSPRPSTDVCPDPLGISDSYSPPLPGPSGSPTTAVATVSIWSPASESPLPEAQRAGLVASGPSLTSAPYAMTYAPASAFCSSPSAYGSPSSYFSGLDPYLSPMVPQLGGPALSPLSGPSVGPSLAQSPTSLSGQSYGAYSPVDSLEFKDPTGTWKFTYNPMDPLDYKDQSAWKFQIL
ETV6, sequence (P41212 whole entry): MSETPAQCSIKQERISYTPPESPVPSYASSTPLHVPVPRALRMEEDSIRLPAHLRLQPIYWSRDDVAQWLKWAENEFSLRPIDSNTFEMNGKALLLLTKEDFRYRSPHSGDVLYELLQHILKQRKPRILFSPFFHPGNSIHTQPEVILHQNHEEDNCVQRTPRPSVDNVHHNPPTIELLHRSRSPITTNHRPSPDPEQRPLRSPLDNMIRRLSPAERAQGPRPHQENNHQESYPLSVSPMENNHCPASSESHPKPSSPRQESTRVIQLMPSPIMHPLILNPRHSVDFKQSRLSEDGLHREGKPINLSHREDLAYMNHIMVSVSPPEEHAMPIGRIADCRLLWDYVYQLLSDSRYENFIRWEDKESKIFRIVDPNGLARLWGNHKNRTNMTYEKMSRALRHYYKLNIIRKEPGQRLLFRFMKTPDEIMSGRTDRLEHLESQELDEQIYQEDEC
ELF4, sequence (Q99607 whole entry): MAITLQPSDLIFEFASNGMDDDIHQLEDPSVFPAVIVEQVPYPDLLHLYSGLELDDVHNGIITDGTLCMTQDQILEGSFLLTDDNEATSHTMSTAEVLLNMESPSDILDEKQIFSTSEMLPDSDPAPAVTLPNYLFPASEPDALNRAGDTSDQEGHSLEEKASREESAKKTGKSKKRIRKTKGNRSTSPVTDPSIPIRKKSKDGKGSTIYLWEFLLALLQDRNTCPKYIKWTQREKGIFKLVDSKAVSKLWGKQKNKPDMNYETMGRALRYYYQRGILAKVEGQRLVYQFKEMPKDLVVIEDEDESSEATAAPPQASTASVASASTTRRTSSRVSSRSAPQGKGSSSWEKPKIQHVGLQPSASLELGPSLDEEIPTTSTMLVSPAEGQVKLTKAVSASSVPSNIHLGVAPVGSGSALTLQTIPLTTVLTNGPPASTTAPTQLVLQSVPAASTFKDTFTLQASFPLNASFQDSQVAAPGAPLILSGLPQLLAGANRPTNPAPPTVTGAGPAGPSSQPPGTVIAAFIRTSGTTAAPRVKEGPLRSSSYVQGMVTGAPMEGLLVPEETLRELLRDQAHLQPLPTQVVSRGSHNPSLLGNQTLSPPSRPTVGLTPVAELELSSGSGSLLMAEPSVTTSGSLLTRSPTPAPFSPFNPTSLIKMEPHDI
ETV5, sequence (P41161 whole entry): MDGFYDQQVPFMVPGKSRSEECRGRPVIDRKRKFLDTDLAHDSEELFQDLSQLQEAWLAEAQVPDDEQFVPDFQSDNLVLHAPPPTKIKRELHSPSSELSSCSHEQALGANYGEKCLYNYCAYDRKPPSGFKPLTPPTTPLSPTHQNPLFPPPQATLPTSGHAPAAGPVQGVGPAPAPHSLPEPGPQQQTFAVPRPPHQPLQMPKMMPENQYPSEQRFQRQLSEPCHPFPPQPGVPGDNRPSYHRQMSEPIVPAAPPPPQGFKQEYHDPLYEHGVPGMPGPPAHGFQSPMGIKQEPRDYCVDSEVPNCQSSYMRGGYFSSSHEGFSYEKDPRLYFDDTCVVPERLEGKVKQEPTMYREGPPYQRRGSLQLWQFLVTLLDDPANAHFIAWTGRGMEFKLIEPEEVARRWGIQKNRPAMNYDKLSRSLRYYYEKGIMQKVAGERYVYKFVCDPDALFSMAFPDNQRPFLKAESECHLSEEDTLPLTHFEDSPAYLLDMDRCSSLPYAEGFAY
HSF1, sequence (Q00613 whole entry): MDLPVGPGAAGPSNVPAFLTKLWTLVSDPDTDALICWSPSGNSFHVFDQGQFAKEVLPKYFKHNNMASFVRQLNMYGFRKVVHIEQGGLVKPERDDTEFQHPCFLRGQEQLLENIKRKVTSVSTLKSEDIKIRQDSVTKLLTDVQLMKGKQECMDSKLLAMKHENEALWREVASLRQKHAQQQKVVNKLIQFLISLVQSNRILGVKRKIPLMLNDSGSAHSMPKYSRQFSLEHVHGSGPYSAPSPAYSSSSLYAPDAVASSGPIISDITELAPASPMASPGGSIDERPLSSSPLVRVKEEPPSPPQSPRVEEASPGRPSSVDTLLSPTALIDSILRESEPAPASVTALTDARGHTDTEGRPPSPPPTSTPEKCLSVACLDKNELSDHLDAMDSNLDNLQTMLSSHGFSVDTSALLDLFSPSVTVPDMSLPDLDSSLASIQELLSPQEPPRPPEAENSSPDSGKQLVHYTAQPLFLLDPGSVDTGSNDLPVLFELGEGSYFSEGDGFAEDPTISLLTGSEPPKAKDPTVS
ETV1, sequence (P50549 whole entry): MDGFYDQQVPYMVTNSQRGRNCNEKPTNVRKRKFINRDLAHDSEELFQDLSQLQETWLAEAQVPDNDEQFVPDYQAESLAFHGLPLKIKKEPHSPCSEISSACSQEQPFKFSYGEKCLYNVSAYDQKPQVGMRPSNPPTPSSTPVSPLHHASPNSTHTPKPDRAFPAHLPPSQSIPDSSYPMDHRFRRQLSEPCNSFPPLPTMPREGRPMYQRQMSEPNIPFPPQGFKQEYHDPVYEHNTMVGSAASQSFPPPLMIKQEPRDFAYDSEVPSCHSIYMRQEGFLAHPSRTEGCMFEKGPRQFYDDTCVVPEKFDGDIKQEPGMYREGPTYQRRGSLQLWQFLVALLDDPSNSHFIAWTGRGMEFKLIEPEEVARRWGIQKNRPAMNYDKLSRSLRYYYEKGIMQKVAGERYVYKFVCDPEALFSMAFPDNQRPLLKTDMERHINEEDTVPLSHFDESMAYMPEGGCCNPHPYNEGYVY

Regarding ATTATG, the binding signal with FEV is 1.13 fold enrichment (6-mer frequency, TF over GST control); with ETV5 it was 1.26 fold enrichment (6-mer frequency, TF over GST control); with HSF1 it was 1.68 fold enrichment (6-mer frequency, TF over GST control); with SPIC, 1.42 fold enrichment (6-mer frequency, TF over GST control); with ELF4, 1.22 fold enrichment (6-mer frequency, TF over GST control); in the experiment with ELK4 it was 1.11 fold enrichment (6-mer frequency, TF over GST control). Moreover, the binding signal with ETV2 was 1.03 fold enrichment (6-mer frequency, TF over GST control); in the experiment with ELF3, 1.48 fold enrichment (6-mer frequency, TF over GST control); with CRX it was 2.58 fold enrichment (6-mer frequency, TF over GST control); in the experiment with ETV1, 1.21 fold enrichment (6-mer frequency, TF over GST control); with ERF, 1.11 fold enrichment (6-mer frequency, TF over GST control); with ETV3L, 1.27 fold enrichment (6-mer frequency, TF over GST control). The binding signal is 1.14 fold enrichment (6-mer frequency, TF over GST control) in the experiment with ETS2; 1.19 fold enrichment (6-mer frequency, TF over GST control) with SPDEF; 1.32 fold enrichment (6-mer frequency, TF over GST control) with ETV7; 1.14 fold enrichment (6-mer frequency, TF over GST control) in the experiment with ELF5; 1.2 fold enrichment (6-mer frequency, TF over GST control) with ETV3; 1.33 fold enrichment (6-mer frequency, TF over GST control) in the experiment with ETV6.
